A selection: hits, their analogues and other compounds. The true share with any hit is near 3.4%.
PKM2 activator – qHTS Assay for Activators of Human Muscle isoform 2 Pyruvate Kinase | purified PKM2, Kinase-Glo ATP luminescence, activation; response scale: 0% is enzyme alone, no compound | Potency, µM (titrated, usually from 57.5 µM), without a hit: top-dose activation, actives largely listed as activators | actives 0.34% (n = 260,000) | AID 1631, 2009; note: % is set by controls: 0 for no effect and ±100 for the full control effect; nearly all actives have a fitted effect of over 55% in size
Target sequence (P14618 whole entry, looked up, canonical isoform): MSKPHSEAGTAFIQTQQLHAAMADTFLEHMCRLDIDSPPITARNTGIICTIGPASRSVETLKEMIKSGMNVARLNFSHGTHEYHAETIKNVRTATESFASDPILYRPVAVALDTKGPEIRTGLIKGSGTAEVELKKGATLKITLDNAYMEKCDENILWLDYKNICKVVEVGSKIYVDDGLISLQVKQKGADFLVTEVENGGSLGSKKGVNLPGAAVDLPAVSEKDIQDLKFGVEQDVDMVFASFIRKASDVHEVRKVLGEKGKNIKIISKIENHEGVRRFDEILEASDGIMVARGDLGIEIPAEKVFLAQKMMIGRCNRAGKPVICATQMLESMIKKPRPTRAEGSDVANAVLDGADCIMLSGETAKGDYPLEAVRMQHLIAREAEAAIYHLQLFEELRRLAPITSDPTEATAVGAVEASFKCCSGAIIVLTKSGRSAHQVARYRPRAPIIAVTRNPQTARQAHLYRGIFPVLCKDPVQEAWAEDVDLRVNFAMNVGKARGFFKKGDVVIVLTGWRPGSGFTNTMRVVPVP
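Purified hPK-M2 (>95%) run at intermediate activity with 0.1 mM ADP and 0.5 mM PEP in 50 mM imidazole pH 7.2, KCl, MgCl2; 1 h room temperature. ATP formed read by Kinase-Glo luminescence; normalized to uninhibited and no-enzyme controls.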
VDR inh – Inhibitors of the vitamin D receptor (VDR): qHTS. AID 504847, 2011. actives 0.93% (n = 400,000). Vitamin D3 receptor (Homo sapiens), P11473. VDR-SRC2-3 peptide fluorescence polarization, 2 h. Potency, µM, for the others: max response, negative = inhibition, hits mostly inhibitors; note: % is set by controls: 0 for no effect and ±100 for the full control effect
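Signal is fluorescence polarization, reporting how far test compounds block the interaction of VDR with the SRC2-3 coregulator peptide after a 2 h room-temperature incubation.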
GLS inh – qHTS for Inhibitors of Glutaminase (GLS) | Potency, µM (series often up to 45.5 µM), without a hit: at the top dose activity change, negative = inhibition, most hits filed as inhibitors | GLS enzymatic activity, qHTS titration | actives 0.21% (n = 410,000) | Glutaminase kidney isoform, mitochondrial (Homo sapiens), O94925; note: % is set by controls: 0 for no effect and ±100 for the full control effect
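Read-out is an Amplex red fluorescence increase coupled through glutamate oxidase and HRP, measured before and after 30 min room-temperature incubation. hKGA is in 45 mM KH2PO4 (pH 8.2) with 0.02% Tween-20; glutamine added as 1mM solution.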
GCN5L2 inh – qHTS Assay for Inhibitors of GCN5L2; Histone acetyltransferase KAT2A (Homo sapiens), Q92830; GCN5L2 HAT assay, ThioGlo1 CoA-SH fluorescence; Potency, µM (highest dose often 58.9 µM), for inactives: at the top dose activity change, negative = inhibition, usual class: inhibitors; actives 0.21% (n = 390,000); AID 504327, 2011; note: % is set by controls: 0 for no effect and ±100 for the full control effect
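Enzyme at 20nM final was mixed with library compounds for 15 min at room temperature. Peptide H3(1-25) at 75uM, acetyl-CoA at 70uM and ThioGlo1 at 50uM were then added. Plates were read immediately and after 20 min (Ex340nm/Em540nm).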
PLK1 PBD block – qHTS for Inhibitors of PLK1-PDB (polo-like kinase 1 - polo-box domain): Primary Screen. actives 2.8% (n = 360,000). Potency, µM, inactives show max response, negative = inhibition, actives largely listed as inhibitors. Plk1 PBD binding of FITC phosphopeptide, fluorescence polarization. Serine/threonine-protein kinase PLK1 (Homo sapiens), P53350; note: series mostly up to about 57 µM; % is set by controls: 0 for no effect and ±100 for the full control effect; nearly all actives have a fitted effect of over 65% in size
Mito fusion yeast – qHTS Assay for Small Molecule Inhibitors of Mitochondrial Division or Activators of Mitochondrial Fusion; Potency, µM (series often up to 46.1 µM), without a hit: top-dose growth rescue (activation), hits mostly activators; actives 0.23% (n = 320,000); S. cerevisiae fusion-defective mutant growth rescue, CellTiterGlo 48 h; AID 485298, 2010; note: % of control where 0% means no effect; nearly all actives have a fitted effect of over 45% in size
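Luminescent cell viability in 1536-well qHTS format served as the measure of rescued growth in ts fusion-mutant S. cerevisiae cultured on non-fermentable YPEG for 48 hours at 37C.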
* marks the source's active call; other numbers are inactive results; ? = inconclusive; · = not tested or not shown; [ ] = remark or other dose. Calls come from the whole dose curve; as a rule, active = well fitted curve in the direction sought with a large enough effect; inconclusive = small, poorly fitted or top-dose-only effect, or another doubt; inactive = no such curve, though single readings can be large; an effect the other way counts as inactive or inconclusive. Potency is the fitted concentration of half-maximal effect.

SMILES	PKM2 activator	VDR inh	GLS inh	GCN5L2 inh	PLK1 PBD block	Mito fusion yeast
Cc1ccc(N2C(=O)CC(Cc3cccc(C)c3)C2=O)cc1 (stereo not drawn)	-3.2%	5.0%	-9.0%	0.0%	-0.8%	2.5%
O=C(O)c1cc([N+](=O)[O-])ccc1NCCCc1ccccc1	·	?	27.8%	-19.7%	-27.7%	8.2µM*
Cc1cc(OC(=O)c2ccccc2Br)cc(=O)n1C	-0.4%	-6.7%	12.2%	-2.0%	21.2µM*	0.1%
CNC[C@H](O)[C@H](O)[C@H](O)[C@H](O)CO	·	-5.9%	·	0.0%[21.4 µM]	·	·
O=C(C1CCCN(Cc2cccc(Cl)c2)C1)N1CCCCC1 (stereo not drawn)	·	?	42.8%	9.2%	18.9µM*	0.5%
CCCCS(=O)(=O)Nc1ccc(C)cn1	4.6%	?	-15.2%	-4.2%	21.2µM*	-7.2%
CC(CCC(=O)O)C1CCC2C3CC(O)[C@@H]4CC(O)CC[C@]4(C)C3CC[C@@]12C (stereo partly drawn)	·	-19.8%	·	-18.6%	·	·
O=[N+]([O-])c1ccccc1OCCCn1cnc2ccccc21	17.8µM*	-13.5%	2.2%	-1.2%	1.3%	11.3%
CCOc1[nH]c(/N=C/c2ccc(OC)cc2)c(C#N)c1C#N	·	-30.5%	·	·	·	·
CCOC(=O)c1sc(=S)n(C)c1NC(=O)c1ccccc1	-16.8%	79.4µM*	-4.8%	-4.8%	7.52µM*	-3.7%
CCOc1ccc(C(=O)Nc2c(C(=O)Nc3ccccc3OC)oc3ccccc23)cc1OCC	·	-11.1%	0.0%	-5.7%	·	·
Cc1ccc(-n2c(=O)c3cc4c(=O)n(-c5ccc(C)c(C)c5)c(=O)c4c(C(=O)c4ccc(C(=O)O)cc4)c3c2=O)cc1C	-8.3%	?	9.2%	-20.9%	29.9µM*	2.4%
CN(CC(=O)Nc1ccccc1C(F)(F)F)C(=O)c1cc(Cl)nc2ccccc12	·	14.2%	6.4%	1.5%	-5.0%	-1.5%
COc1ccc(-c2cc(-c3nnc(COC(=O)CC4CC5CCC4C5)o3)c3ccccc3n2)cc1OC (stereo not drawn)	-11.0%	-2.9%	2.3%	35.5µM*	6.4%	-24.9%
C[S+](C)CC[C@H](N)C(=O)O	·	-10.1%	15.6%	-0.6%	·	·
Cc1ccc(S(=O)(=O)N2CC=C(C(=O)NCCC(C)C)CC2)cc1	3.2%	-5.8%	4.0%	-0.3%	-2.9%	-3.9%
O=S(=O)(Nc1ccc(N2CCOCC2)nn1)c1ccccc1	14.1µM*	-3.8%	5.0%	-3.0%	3.7%	2.2%
O=C(NC1CC1)c1cccc(NC(=O)C2CCCCC2)c1	·	9.6%	2.0%	·	-5.3%	·
CCOC(=O)Nc1sc2c(c1C(N)=O)CCC(C)C2 (stereo not drawn)	-4.7%	7.5%	-0.1%	-4.3%	-13.3%	-1.1%
O=C(OCC(=O)N1N=C(c2ccc(Cl)cc2)CC1c1ccco1)c1cccnc1 (stereo not drawn)	·	39.8µM*	-6.9%	?	-30.0%	·
O=C(COc1ccc([N+](=O)[O-])cc1)NNC(=S)NC(=O)c1ccc(Br)cc1	·	?	37.7%	?	13.4µM*	10.6%
CCOc1ccc(-c2cc(C(=O)NCc3ccc(OCC)c(OC)c3)[nH]n2)cc1	·	2.5%	-0.1%	-2.0%	·	·
C=CCOC(=O)C(=O)/C=C/c1c(C)n(C)n(-c2ccccc2)c1=O	-0.5%	-13.9%	-5.3%	1.5%	-3.1%	-1.7%
CC1(C)CC2C1CCC1(C)OC2(C)CCC1O (stereo not drawn)	·	1.8%	·	-1.9%	·	·
CCN(CC)S(=O)(=O)c1nnc(NC(=O)COc2ccc(Cl)cc2)s1	·	-4.0%	4.0%	-6.1%	·	·

Screening results as filed in PubChem BioAssay.
